The structures appear in SMILES notation. A number with no mark means an inactive call. For part of these data: Entries with a potency or affinity are not part of this list. Calls of active or inactive are those of the source. Unless noted, the rule behind the calls is not given here.

Experiment [1] can be described thus: antimalarial activity against Dd2 strain (AID 2302;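 active = growth inhibition above 50% at the single 2 µM test dose, taken to imply half-maximal potency below 2 µM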;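 note: 0% = DMSO untreated growth and 100% = chloroquine plus artemisinin killed control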). The conditions noted are these: P. falciparum Dd2 in RBCs, LDH growth readout, 72 h; at 2 µM; stronger effect = higher value.
The nature of experiment [2]: HepG2 cytotoxicity, primary screen, cytotoxicity control for P. falciparum antimalarial project, cell-based, ATP luminescence (AID 2303;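 active = inhibition above 50%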;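 note: 0% = DMSO wells and 100% = digitonin-killed cells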). The conditions noted are these: HepG2 viability, 24-48 h, at 10 µM, stronger effect = higher value.
Experiment [3] has as its target L-lactate dehydrogenase (Plasmodium falciparum (isolate CDC / Honduras)) (UniProt Q27743). In words: PfLDH activity inhibition – cell lysate, 3D7 strain, counter-screen for P. falciparum growth inhibition project (AID 2304).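 Note: 0% = vehicle and 100% = reference inhibitor.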 The conditions noted are these: P. falciparum 3D7 crude extract, LDH APAD/NBT absorbance; at 2 µM; stronger effect = higher value. Background: Counterscreens check selectivity or assay interference.

The nature of experiment [4]: inhibition of 3D7 malaria parasite growth – strain 3D7 (AID 2306).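 Note: 0% = DMSO wells and 100% = chloroquine plus artemisinin control wells.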 Conditions: P. falciparum 3D7 erythrocytic growth, LDH absorbance, 72 h; at 2 µM; stronger effect = higher value.
Experiment [5] deals with Calcium-dependent protein kinase 1 (Plasmodium falciparum (isolate 3D7)) (UniProt P62344). In words: PfCDPK1 kinase inhibitors, biochemical, TCAMS library (AID 1159585; cut-off not given, nearly all actives have IC50 up to about 0.98 µM;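 note: inhibitors leave more ATP so luminescence rises with inhibition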). The conditions noted are these: recombinant PfCDPK1, Kinase-Glo ATP depletion luminescence. For orientation: Kinase-Glo measures the ATP left after a reaction by luminescence.
For experiment [6], the target named is Plasmodium falciparum protein kinase 6 (PK6, PF3D7_1337100) (UniProt Q8IDW1). In words: PfPK6 kinase inhibitors, biochemical, TCAMS library (AID 1159586). The conditions noted are these: recombinant PfPK6, Kinase-Glo ATP depletion luminescence.
Experiment [7] concerns the target Protein kinase 7 (PK7), Plasmodium falciparum 3D7 (PF3D7_0213400) (UniProt Q7YTF7). In words: inhibition of Plasmodium PK7 catalytic activity – biochemical, TCAMS antimalarial set, Kinase-Glo luminescence (AID 1159587). The conditions noted are these: recombinant PfPK7, Kinase-Glo ATP depletion luminescence.
The target in experiment [8] is Calcium-dependent protein kinase 4 (Plasmodium falciparum (isolate 3D7)) (UniProt Q8IBS5). Put plainly: PfCDPK4 kinase inhibitors, biochemical, TCAMS library (AID 1159588; cut-off not given, nearly all actives have IC50 up to about 0.91 µM). The conditions noted are these: recombinant PfCDPK4, Kinase-Glo ATP depletion luminescence.
Calcium-dependent protein kinase 4 (Plasmodium falciparum (isolate 3D7)), sequence (Q8IBS5 whole entry, looked up): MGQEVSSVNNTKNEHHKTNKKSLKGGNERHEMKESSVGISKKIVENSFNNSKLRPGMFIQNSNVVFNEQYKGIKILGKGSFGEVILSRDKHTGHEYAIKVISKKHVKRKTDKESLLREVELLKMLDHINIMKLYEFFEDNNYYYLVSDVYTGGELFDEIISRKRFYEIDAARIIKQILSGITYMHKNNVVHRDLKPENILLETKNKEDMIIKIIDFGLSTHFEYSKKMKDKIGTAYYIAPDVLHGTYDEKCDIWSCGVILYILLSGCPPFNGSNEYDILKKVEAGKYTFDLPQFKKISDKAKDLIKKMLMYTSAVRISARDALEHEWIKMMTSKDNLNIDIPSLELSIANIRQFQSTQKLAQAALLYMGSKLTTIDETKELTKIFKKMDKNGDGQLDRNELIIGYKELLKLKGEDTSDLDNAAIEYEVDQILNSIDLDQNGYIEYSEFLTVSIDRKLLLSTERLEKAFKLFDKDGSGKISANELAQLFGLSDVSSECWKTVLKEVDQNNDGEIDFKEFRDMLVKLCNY

Calcium-dependent protein kinase 1 (Plasmodium falciparum (isolate 3D7)), sequence (P62344 whole entry, looked up): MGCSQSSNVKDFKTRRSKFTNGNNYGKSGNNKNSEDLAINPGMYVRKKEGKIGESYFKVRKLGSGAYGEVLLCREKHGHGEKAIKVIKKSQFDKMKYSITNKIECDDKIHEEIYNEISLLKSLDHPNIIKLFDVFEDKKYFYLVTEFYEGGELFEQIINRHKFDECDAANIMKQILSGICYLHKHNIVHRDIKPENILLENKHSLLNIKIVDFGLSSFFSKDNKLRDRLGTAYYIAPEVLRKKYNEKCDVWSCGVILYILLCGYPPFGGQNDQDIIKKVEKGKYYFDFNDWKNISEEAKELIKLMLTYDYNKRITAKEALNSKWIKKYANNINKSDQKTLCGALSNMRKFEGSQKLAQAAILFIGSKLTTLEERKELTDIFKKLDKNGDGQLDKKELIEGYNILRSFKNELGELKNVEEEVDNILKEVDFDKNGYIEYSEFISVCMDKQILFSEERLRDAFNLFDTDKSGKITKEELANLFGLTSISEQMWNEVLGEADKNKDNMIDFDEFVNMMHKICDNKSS
Protein kinase 7 (PK7), Plasmodium falciparum 3D7 (PF3D7_0213400), sequence (Q7YTF7 1-343): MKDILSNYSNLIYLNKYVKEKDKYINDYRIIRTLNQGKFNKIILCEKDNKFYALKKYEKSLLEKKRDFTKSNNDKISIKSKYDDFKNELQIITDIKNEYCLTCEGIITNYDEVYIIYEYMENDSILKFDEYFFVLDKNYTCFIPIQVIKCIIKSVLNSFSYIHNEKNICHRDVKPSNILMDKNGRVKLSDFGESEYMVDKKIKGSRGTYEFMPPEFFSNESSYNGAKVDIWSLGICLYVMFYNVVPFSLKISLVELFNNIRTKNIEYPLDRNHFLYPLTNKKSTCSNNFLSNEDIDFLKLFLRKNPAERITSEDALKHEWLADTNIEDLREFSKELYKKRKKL
L-lactate dehydrogenase (Plasmodium falciparum (isolate CDC / Honduras)), sequence (Q27743 whole entry, looked up): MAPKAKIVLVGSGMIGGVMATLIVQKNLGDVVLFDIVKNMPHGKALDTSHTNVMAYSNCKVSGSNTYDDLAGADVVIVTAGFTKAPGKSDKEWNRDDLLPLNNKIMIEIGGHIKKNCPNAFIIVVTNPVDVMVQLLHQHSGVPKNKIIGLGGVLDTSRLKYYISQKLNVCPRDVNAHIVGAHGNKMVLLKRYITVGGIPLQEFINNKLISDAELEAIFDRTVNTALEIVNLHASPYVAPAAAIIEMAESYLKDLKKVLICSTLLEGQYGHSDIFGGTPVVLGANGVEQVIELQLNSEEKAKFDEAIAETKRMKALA
Plasmodium falciparum protein kinase 6 (PK6, PF3D7_1337100), sequence (Q8IDW1 1-305): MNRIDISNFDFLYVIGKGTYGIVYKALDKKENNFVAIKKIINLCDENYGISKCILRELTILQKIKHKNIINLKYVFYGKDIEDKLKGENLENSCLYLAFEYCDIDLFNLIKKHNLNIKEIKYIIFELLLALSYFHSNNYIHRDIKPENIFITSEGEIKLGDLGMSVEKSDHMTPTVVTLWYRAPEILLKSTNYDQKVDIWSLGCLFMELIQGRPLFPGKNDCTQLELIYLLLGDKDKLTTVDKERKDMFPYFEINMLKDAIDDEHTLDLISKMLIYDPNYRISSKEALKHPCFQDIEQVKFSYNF

On to `COc1ccc2c(c1C1CCN(CCCCNC(=O)c3ccc(NC(=O)c4ccc(Cl)cc4)cc3)CC1)CCCC2`, for which the figures for the growth inhibition in experiment [1] and in experiment [4] were 99% (active) and 101% (active), respectively. For the same compound, the inhibition was 19% in experiment [2] and -2% in experiment [3]. Besides, the result in experiment [5], in experiment [6], in experiment [7] and in experiment [8] was inactive.
Regarding `Cc1nc(-c2cccc(C(F)(F)F)c2)n2nc(Nc3ccc(OCCN4CCCC4)cc3)ncc12`, the growth inhibition in experiment [1] was 29%; in experiment [4], 99% (active). In addition, the results for the inhibition in experiment [2] and in experiment [3] were 30% and -3%, respectively. Besides, the result in experiment [5], in experiment [6], in experiment [7] and in experiment [8] was inactive.
With `O=C(NC1CCN(Cc2ccccc2)C1)c1ccc(Nc2ccc(Br)cc2)nc1` (stereo not drawn), the growth inhibition was 21% in experiment [1] and 94% (active) in experiment [4]. Also, the inhibition in experiment [2] is 19%; in experiment [3] it was -1%. Moreover, the result in experiment [5], in experiment [6], in experiment [7] and in experiment [8] was inactive.
For `CCCc1ccc(Nc2nc(C)cc(N(CC)CCCN3CCCCC3)n2)cc1`, the growth inhibition was 95% (active) in experiment [1] and 101% (active) in experiment [4]. Besides, the figures for the inhibition in experiment [2] and in experiment [3] were 48% and 5%, respectively. The result in experiment [5], in experiment [6], in experiment [7] and in experiment [8] was inactive.
Take `COc1ccc(C(=O)CCC(=O)N(Cc2ccc(-c3ccc(CNCCc4ccc(S(C)(=O)=O)cc4)cn3)cc2)C2CCN(Cc3ccccc3)CC2)cc1F`: the growth inhibition was 72% (active) in experiment [1] and 99% (active) in experiment [4]. The inhibition in experiment [2] was 20%; in experiment [3] it was 2%. In addition, the outcome in experiment [5], in experiment [6], in experiment [7] and in experiment [8] was inactive.
`O=C(NCCNc1ccnc(NCc2ccc(F)cc2)n1)c1cc2ccccc2s1`: the growth inhibition in experiment [1] was 17%; in experiment [4], 99% (active). The inhibition in experiment [2] was 6%; in experiment [3], -5%. The outcome in experiment [5], in experiment [6], in experiment [7] and in experiment [8] was inactive.
As to `CCc1c[nH]c2c(N3CCCC3=O)cc(C(=O)N[C@@H](Cc3ccccc3)[C@H](O)CNC3CCCCC3)cc12`, the growth inhibition was 98% (active) in experiment [1] and 100% (active) in experiment [4]. Besides, the results for the inhibition in experiment [2] and in experiment [3] were 12% and -1%, respectively. Besides, the result in experiment [5], in experiment [6], in experiment [7] and in experiment [8] was inactive.
Turning to `CN1CCc2ccc(NC(=O)Nc3ccc(Cl)c(Cl)c3)cc2C1`, the growth inhibition was 22% in experiment [1] and 80% (active) in experiment [4]. The inhibition is -10% in experiment [2] and 1% in experiment [3]. Also, the outcome in experiment [5], in experiment [6], in experiment [7] and in experiment [8] was inactive.
Turning to `Cc1cc(NN=Cc2cccc(F)c2)c2cc(F)ccc2n1`, the growth inhibition is 99% (active) in experiment [1] and 101% (active) in experiment [4]. The figures for the inhibition in experiment [2] and in experiment [3] were 7% and -1%, respectively. In addition, the result in experiment [5], in experiment [6], in experiment [7] and in experiment [8] was inactive.
Take `COc1ccc(O)c(Cc2cnc3nc(N)nc(N)c3c2C)c1`: the growth inhibition in experiment [1] is 74% (active); in experiment [4], 94% (active). Further, the inhibition in experiment [2] was 56% (active); in experiment [3] it was 5%. In addition, the result in experiment [5], in experiment [6], in experiment [7] and in experiment [8] was inactive.
Regarding `N#CCCN1CCN(Cc2ccc(-c3cccc(-c4nc5ccc(F)cc5[nH]4)c3)cc2)CC1`, the figures for the growth inhibition in experiment [1] and in experiment [4] were 17% and 91% (active), respectively. The inhibition in experiment [2] was 16%; in experiment [3], 0%. Moreover, the result in experiment [5], in experiment [6], in experiment [7] and in experiment [8] was inactive.
Regarding `Cn1ccnc1Sc1ncccc1[N+](=O)[O-]`, the growth inhibition in experiment [1] is 2%; in experiment [4] it was 96% (active). Besides, the inhibition in experiment [2] is 0%; in experiment [3] it was -3%. Besides, the result in experiment [5], in experiment [6], in experiment [7] and in experiment [8] was inactive.
Turning to `Cc1cnc(Nc2cccnc2)nc1Nc1ccccc1C(=O)NC(C)C`, the growth inhibition is 26% in experiment [1] and 85% (active) in experiment [4]. Moreover, the inhibition was 9% in experiment [2] and 0% in experiment [3]. The outcome in experiment [5], in experiment [6], in experiment [7] and in experiment [8] was inactive.
As for `CC(C(=O)N1CCCC1)N1CCN(S(=O)(=O)c2ccc(C(C)(C)C)cc2)CC1` (stereo not drawn), the growth inhibition in experiment [1] was 86% (active); in experiment [4], 98% (active). Further, the inhibition in experiment [2] is 4%; in experiment [3] it was 0%. Besides, the outcome in experiment [5], in experiment [6], in experiment [7] and in experiment [8] was inactive.
As for `CCN(CC)CCCN(CCCN(CC)CC)c1cc(C)nc(Nc2ccc(Cl)cc2)n1`, the figures for the growth inhibition in experiment [1] and in experiment [4] were 7% and 101% (active), respectively. The inhibition in experiment [2] is 11%; in experiment [3], 2%. The outcome in experiment [5], in experiment [6], in experiment [7] and in experiment [8] was inactive.
In the case of `O=C(CSc1n[nH]c(=O)n1Cc1ccccc1)Nc1ccccc1-c1ccccc1`, the growth inhibition in experiment [1] was 36%; in experiment [4] it was 89% (active). Besides, the inhibition was -8% in experiment [2] and 3% in experiment [3]. Moreover, the result in experiment [5], in experiment [6], in experiment [7] and in experiment [8] was inactive.
In the case of `Nc1nccc(-c2ccc3c(/C=C/c4ccccc4)cnc(N)c3c2)n1`, the figures for the growth inhibition in experiment [1] and in experiment [4] were 100% (active) and 101% (active), respectively. In addition, the inhibition is 32% in experiment [2] and 2% in experiment [3]. Moreover, the outcome in experiment [5], in experiment [6], in experiment [7] and in experiment [8] was inactive.
Take `Cc1nc(-c2cccc3c(NC(=O)Nc4ccc5nccc(N6CCN(C)CC6)c5c4)cccc23)no1`: the growth inhibition in experiment [1] was 84% (active); in experiment [4], 100% (active). Moreover, the results for the inhibition in experiment [2] and in experiment [3] were -4% and -2%, respectively. For the same compound, the result in experiment [5], in experiment [6], in experiment [7] and in experiment [8] was inactive.
In the case of `CC(=O)c1ccc(N2CCN(C(=O)Nc3ccc(Cl)cc3)CC2)cc1`, the figures for the growth inhibition in experiment [1] and in experiment [4] were 0% and 97% (active), respectively. In addition, the inhibition was 4% in experiment [2] and 0% in experiment [3]. The outcome in experiment [5], in experiment [6], in experiment [7] and in experiment [8] was inactive.
As for `Cc1cccc2[nH]c(-c3ccc(-c4ccc(CNCc5cccc(N)c5)cc4)s3)nc12`, the growth inhibition in experiment [1] was 78% (active); in experiment [4] it was 102% (active). In addition, the inhibition in experiment [2] is 10%; in experiment [3], -2%. Also, the outcome in experiment [5], in experiment [6], in experiment [7] and in experiment [8] was inactive.
For `CCC(COCc1ccc(Cl)cc1)N(C)CCN(C)C(CC)COCc1ccc(Cl)cc1` (stereo not drawn), the growth inhibition in experiment [1] was 78% (active); in experiment [4] it was 95% (active). Moreover, the inhibition in experiment [2] was 89% (active); in experiment [3], -5%. In addition, the outcome in experiment [5], in experiment [6], in experiment [7] and in experiment [8] was inactive.

In general, inhibition refers to the change of the read-out against control, counted positive when it falls.
